Laboratory results taken from PMC12215968.

target: Ubiquitin-ribosomal protein eS31 fusion protein (UniProt P62979); test: cross-link between two proteins; cross-linking mass spectrometry

Listed as a hit, yes:
Ubiquitin-conjugating enzyme E2 K, P61086
Ubiquitin-conjugating enzyme E2 N, P61088
Ubiquitin carboxyl-terminal hydrolase 5, P45974
